Test results reported in PubChem BioAssay AID1159580 (chemical genetic matrix, 2015).
In all, about 5,500 compounds went through this assay and about 2,000 (36%) were called active. Roughly 18% stayed inconclusive and do not appear here. Cut-off read from the data, not from the text of the source: active = normalized growth mostly below about 0.91 (no sharp cut-off); inconclusive = no clear call, values can overlap the other calls; inactive = mostly above about 0.92. The list shows a part of the results.

Assay: chemical genetic growth profiling, strain panel (AID 1159580);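 note: tested at 20 µM; growth read once vehicle control cultures reached saturation at 30 °C; 1 = growth at the plate median or of vehicle wells; lower values mean less growth of the strain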
Conditions: S. cerevisiae deletion strains, growth OD
[1] = locus YAL013W, strain DEP1, active compounds read low
[2] = locus YCL061C, strain MRC1, active compounds read low
[3] = locus YGR078C, strain PAC10, active compounds read low
[4] = locus YHR030C, strain SLT2, active compounds read low
[5] = locus YJL095W, strain BCK1, active compounds read low
[6] = locus YJL187C, strain SWE1, active compounds read low
[7] = locus YMR307W, strain GAS1, active compounds read low
[8] = locus YNL322C, strain KRE1, active compounds read low
[9] = locus YPL055C, strain LGE1, active compounds read low
[10] = locus YPL241C, strain CIN2, active compounds read low
[11] = locus YBR229C, strain ROT2, active compounds read low
[12] = locus YDL101C, strain DUN1, active compounds read low
[13] = locus YEL061C, strain CIN8, active compounds read low
[14] = locus YGR229C, strain SMI1, active compounds read low
[15] = locus YJR043C, strain POL32, active compounds read low
[16] = locus YKL190W, strain CNB1, active compounds read low
[17] = locus YLR039C, strain RIC1, active compounds read low
[18] = locus YLR262C, strain YPT6, active compounds read low
[19] = locus YOL006C, strain TOP1, active compounds read low

Measured: normalized growth

Nc1nnc(-c2cccc(Cl)c2Cl)c(N)n1
inactive: [1] 0.995 | locus YAL021C, strain ccr4, active compounds read low 1.01 | locus YAL026C, strain drs2, active compounds read low 1.02 | locus YAL030W, strain snc1, active compounds read low 1.03 | locus YAL040C, strain CLN3, active compounds read low 0.986 | locus YBL061C, strain skt5, active compounds read low 1.02 | locus YBR009C, strain hhf1, active compounds read low 1.03 | locus YBR023C, strain chs3, active compounds read low 1.02 | locus YBR171W, strain sec66, active compounds read low 1.04 | locus YBR231C, strain swc5, active compounds read low 1.03 | locus YBR279W, strain paf1, active compounds read low 1.02 | locus YCL011C, strain gbp2, active compounds read low 1.02 | locus YCL016C, strain dcc1, active compounds read low 1.01 | locus YCL061C, strain MRC1 (second series), active compounds read low 1.01 | [2] 1.02 | locus YCL069W, strain vba3, active compounds read low 1.02 | locus YCR088W, strain abp1, active compounds read low 1.02 | locus YDL005C, strain med2, active compounds read low 1.02 | locus YDL040C, strain nat1, active compounds read low 1.02 | locus YDR001C, strain nth1, active compounds read low 1.02 | locus YDR069C, strain doa4, active compounds read low 1.04 | locus YDR137W, strain rgp1, active compounds read low 1.02 | locus YDR159W, strain sac3, active compounds read low 1.03 | locus YDR195W, strain ref2 1.03 | locus YDR297W, strain sur2, active compounds read low 1.02 | locus YDR334W, strain swr1, active compounds read low 1.02 | locus YDR335W, strain msn5, active compounds read low 1.02 | locus YDR363W, strain ESC2, active compounds read low 0.985 | locus YDR392W, strain spt3, active compounds read low 0.987 | locus YEL003W, strain gim4, active compounds read low 1.02 | locus YEL037C, strain rad23, active compounds read low 1.01 | locus YEL061C, strain CIN8 (second series), active compounds read low 1.02 | locus YER002W, strain NOP16, active compounds read low 0.976 | locus YER015W, strain faa2, active compounds read low 1.03 | locus YER016W, strain bim1, active compounds read low 1.02 | locus YER111C, strain swi4, active compounds read low 1.03 | locus YER155C, strain BEM2 (second series), active compounds read low 1.04 | locus YFR010W, strain ubp6, active compounds read low 1.01 | locus YGL167C, strain pmr1, active compounds read low 1.02 | locus YGL173C, strain kem1, active compounds read low 1.03 | locus YGL227W, strain vid30, active compounds read low 1.03 | locus YGL240W, strain doc1, active compounds read low 1.03 | locus YGL253W, strain hxk2, active compounds read low 1.02 | [3] 1.01 | locus YHR013C, strain ard1, active compounds read low 1.05 | locus YHR027C, strain rpn1, active compounds read low 1.02 | [4] 1 | locus YHR079C, strain IRE1, active compounds read low 0.995 | locus YHR142W, strain chs7, active compounds read low 1.02 | locus YJL092W, strain hpr5, active compounds read low 1.01 | locus YJL095W, strain BCK1 (second series), active compounds read low 1.02 | [5] 0.997 | locus YJL115W, strain asf1, active compounds read low 1.03 | locus YJL129C, strain trk1, active compounds read low 1.04 | locus YJL154C, strain vps35, active compounds read low 1.02 | locus YJL164C, strain tpk1, active compounds read low 1.02 | locus YJL166W, strain qcr8, active compounds read low 1.03 | [6] 1.02 | locus YJR066W, strain TOR1, active compounds read low 0.949 | locus YKL160W, strain elf1, active compounds read low 1.03 | locus YKR026C, strain gcn3, active compounds read low 1 | locus YKR091W, strain srl3, active compounds read low 1.02 | locus YLL001W, strain dnm1, active compounds read low 0.997 | locus YLL026W, active compounds read low 1.02 | locus YLL041C, strain sdh2, active compounds read low 1.02 | locus YLR027C, strain aat2, active compounds read low 1.03 | locus YLR113W, strain HOG1, active compounds read low 0.966 | locus YLR221C, strain rsa3, active compounds read low 1.02 | locus YLR258W, strain gsy2, active compounds read low 1.02 | locus YLR262C, strain YPT6 (second series), active compounds read low 1.02 | locus YLR320W, strain mms22, active compounds read low 1.03 | locus YLR342W, strain FKS1, active compounds read low 1.02 | locus YLR357W, strain rsc2, active compounds read low 1.07 | locus YLR370C, strain arc18, active compounds read low 1.02 | locus YLR384C, strain iki3, active compounds read low 1.02 | locus YML120C, strain ndi1, active compounds read low 0.994 | locus YMR058W, strain fet3, active compounds read low 1.02 | locus YMR125W, strain sto1, active compounds read low 1.05 | locus YMR129W, active compounds read low 1.02 | locus YMR205C, strain PFK2, active compounds read low 1.03 | locus YMR231W, strain pep5, active compounds read low 1.01 | [7] 1.01 | locus YNL071W, strain lat1, active compounds read low 1.01 | locus YNL175C, strain NOP13, active compounds read low 0.986 | locus YNL183C, strain NPR1, active compounds read low 0.949 | locus YNL197C, strain WHI3, active compounds read low 0.991 | locus YNL209W, strain ssb2, active compounds read low 1.02 | locus YNL224C, strain SQS1, active compounds read low 0.981 | locus YNL248C, strain rpa49, active compounds read low 1.02 | locus YNL322C, strain KRE1 (second series), active compounds read low 1.02 | [8] 1.01 | locus YNR049C, strain mso1, active compounds read low 1.03 | locus YOR001W, strain rrp6, active compounds read low 1.02 | locus YOR070C, strain gyp1, active compounds read low 1.02 | locus YOR080W, strain dia2, active compounds read low 1.03 | locus YOR083W, strain WHI5 (second series), active compounds read low 0.992 | locus YOR083W, strain WHI5, active compounds read low 1.01 | locus YOR106W, strain vam3, active compounds read low 1.03 | locus YOR231W, strain MKK1, active compounds read low 1.01 | locus YOR265W, strain rbl2, active compounds read low 1.02 | locus YOR270C, strain vph1, active compounds read low 1.08 | locus YOR290C, strain snf2, active compounds read low 1.04 | locus YPL051W, strain arl3, active compounds read low 1.02 | [9] 0.994 | locus YPL078C, strain atp4, active compounds read low 1.01 | locus YPL106C, strain sse1, active compounds read low 1.02 | locus YPL240C, strain hsp82, active compounds read low 1.02 | [10] 1 | locus YPL256C, strain CLN2, active compounds read low 0.989

CSC(=NCc1cccnc1)NC#N
inactive: [1] 0.991 | [11] 1 | [2] 1 | [12] 1 | locus YDR150W, strain NUM1, active compounds read low 0.997 | [13] 0.993 | [3] 1 | [14] 1 | [4] 1.01 | locus YHR087W, strain rtc3, active compounds read low 1 | [6] 0.994 | [15] 0.986 | locus YJR075W, strain HOC1, active compounds read low 0.998 | [16] 0.998 | [17] 1 | locus YLR058C, strain SHM2 (second series), active compounds read low 0.992 | locus YLR085C, strain ARP6, active compounds read low 1.02 | [18] 1.01 | locus YML094W, strain GIM5, active compounds read low 1.06 | locus YMR219W, strain ESC1, active compounds read low 1 | locus YMR263W, strain SAP30, active compounds read low 0.992 | locus YNL153C, strain GIM3, active compounds read low 1.01 | locus YNL298W, strain CLA4 (second series), active compounds read low 1.01 | [8] 0.998 | locus YNR030W, strain Alg12, active compounds read low 1 | [19] 1.03 | [9] 0.994 | [10] 0.987 | locus YPR135W, strain CTF4, active compounds read low 1.01

COC(=O)C[C@H]1C(C)(C)C(=O)[C@@H]2CC3=C4CC(OC)O[C@@H](c5ccoc5)[C@]4(C)CCC3[C@@]1(C)C2=O (stereo partly specified)
inactive: locus YBR021W, strain FUR4, active compounds read low 1.01 | [11] 0.994 | locus YCL029C, strain bik1, active compounds read low 0.987 | locus YDL035C, strain GPR1, active compounds read low 1.02 | locus YDL074C, strain BRE1, active compounds read low 1.01 | [12] 1.01 | locus YDL134C, strain PPH21, active compounds read low 1 | locus YDL185W, strain tfp1, active compounds read low 1 | locus YDL192W, strain arf1, active compounds read low 1 | locus YDR101C, strain arx1, active compounds read low 0.995 | locus YDR162C, strain NBP2, active compounds read low 1 | locus YDR318W, strain mcm21, active compounds read low 0.998 | locus YDR388W, active compounds read low 0.991 | locus YDR502C, strain sam2, active compounds read low 0.989 | [13] 0.999 | locus YER110C, active compounds read low 0.994 | locus YER155C, strain BEM2, active compounds read low 1.01 | locus YER167W, strain BCK2, active compounds read low 1.01 | locus YGL078C, strain dbp3, active compounds read low 1.01 | locus YGL086W, strain mad1, active compounds read low 0.995 | locus YGL248W, strain PDE1, active compounds read low 1.01 | [3] 1.01 | locus YGR135W, strain pre9, active compounds read low 0.99 | [14] 1.03 | locus YGR252W, strain gcn5, active compounds read low 1.01 | [4] 1 | locus YHR079C, strain IRE1 (second series), active compounds read low 0.996 | locus YHR094C, strain hxt1, active compounds read low 0.993 | locus YHR129C, strain ARP1, active compounds read low 1.01 | locus YHR200W, strain rpn10, active compounds read low 0.997 | locus YIL066C, strain RNR3, active compounds read low 1.01 | locus YIL073C, strain SPO22, active compounds read low 0.995 | locus YIL125W, strain kgd1, active compounds read low 0.998 | locus YIR030C, strain dcg1, active compounds read low 1 | [5] 1.01 | locus YJL134W, strain LCB3, active compounds read low 1.01 | locus YJL168C, strain set2, active compounds read low 0.996 | locus YJL187C, strain SWE1 (second series), active compounds read low 1.01 | [15] 1.02 | locus YKL009W, strain mrt4, active compounds read low 0.984 | locus YKL068W, active compounds read low 1 | locus YKL085W, strain MDH1 (second series), active compounds read low 1 | locus YKL085W, strain MDH1, active compounds read low 1 | [16] 1.01 | locus YKR001C, strain vps1, active compounds read low 1 | [17] 0.969 | locus YLR058C, strain SHM2, active compounds read low 1 | locus YLR102C, strain apc9, active compounds read low 1 | [18] 0.982 | locus YLR268W, strain sec22, active compounds read low 1.01 | locus YLR330W, strain CHS5, active compounds read low 1 | locus YLR342W, strain FKS1 (second series), active compounds read low 0.991 | locus YLR371W, strain rom2, active compounds read low 1 | locus YLR418C, strain cdc73, active compounds read low 0.992 | locus YML016C, strain PPZ1, active compounds read low 1 | locus YML032C, strain rad52, active compounds read low 0.997 | locus YML124C, strain tub3, active compounds read low 1 | locus YMR078C, strain ctf18, active compounds read low 0.99 | locus YMR223W, strain ubp8, active compounds read low 1.01 | [7] 1.03 | locus YNL067W, strain RPL9B, active compounds read low 1.01 | locus YNL233W, strain BNI4, active compounds read low 1.04 | locus YNL250W, strain rad50, active compounds read low 0.986 | locus YNL271C, strain bni1, active compounds read low 1 | locus YNL298W, strain CLA4, active compounds read low 0.984 | locus YNL307C, strain MCK1, active compounds read low 0.985 | locus YNR052C, strain pop2, active compounds read low 1.01 | [19] 1.06 | locus YOL012C, strain htz1 1.32 | locus YOL147C, strain pex11, active compounds read low 0.995 | locus YOR061W, strain CKA2, active compounds read low 0.999 | locus YOR069W, strain VPS5, active compounds read low 1.01 | locus YOR136W, strain idh2, active compounds read low 0.999 | locus YOR144C, strain elg1, active compounds read low 0.988 | locus YOR184W, strain ser1, active compounds read low 1.01 | locus YOR316C, strain cot1, active compounds read low 1 | [9] 1.03 | [10] 1 | locus YPR119W, strain clb2, active compounds read low 1.01 | locus YPR141C, strain kar3, active compounds read low 0.999 | locus YPR163C, strain tif3, active compounds read low 0.996 | locus YPR167C, strain met16, active compounds read low 1 | strain wtn01, active compounds read low 1.01
